The list is not random: actives were taken first. Their share in the collection is about 4.5%.
EBNA-1 inh = blocks EBNA-1 binding to DNA | hit rate 0.34% among 300,000 | EBNA-1 DNA binding, fluorescence polarization | inhibition, % at 14.8 µM; in the data active = inhibition above about 28%
ZTA DNA inh = blocks Epstein-Barr virus ZTA, an EBNA-1 counter-screen; P03206; AID 2234; hit rate 0.15% among 320,000; ZTA-DNA binding, fluorescence polarization; inhibition, % at 11 µM; in the data active = inhibition above about 33%
TPT1 inhibitor = blocks Candida albicans tRNA 2'-phosphotransferase; inhibition, % at 5 µM; recombinant caTPT1, FP RNA substrate dephosphorylation; hit rate 0.81% among 300,000;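 active = inhibition above the mean of all tested compounds plus 3 SD, set per screening campaign, cut at about 24% in these data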
dFosB act-1 = activators of mouse delta FosB homodimer. P13346. purified delta FosB, TAMRA-CDK5 oligo fluorescence polarization; percent of positive-control signal above neutral wells. activation, % at 25 µM. hit rate 0.99% among 340,000;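 active = mean activation above about 17%, with every replicate also reaching it, limit read from the data, passing the limit was not always enough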
Target sequence (P13346 whole entry, looked up): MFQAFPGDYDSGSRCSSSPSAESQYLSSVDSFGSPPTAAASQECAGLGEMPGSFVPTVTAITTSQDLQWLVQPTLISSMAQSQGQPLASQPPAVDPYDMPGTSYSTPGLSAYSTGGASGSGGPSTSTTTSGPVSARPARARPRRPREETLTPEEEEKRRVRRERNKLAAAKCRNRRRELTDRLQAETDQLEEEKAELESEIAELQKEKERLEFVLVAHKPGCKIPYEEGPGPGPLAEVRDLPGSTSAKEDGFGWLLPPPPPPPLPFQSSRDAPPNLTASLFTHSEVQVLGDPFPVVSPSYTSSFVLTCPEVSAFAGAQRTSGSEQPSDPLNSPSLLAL
GRIN3A LBD mod = NR3A (human) ligand-binding domain modulation; hit rate 2.5% among 340,000; NR3A LBD differential scanning fluorimetry, Tm shift; 0% = protein alone, 100% = glycine-bound protein; Tm shift relative to glycine control, % at 25 µM;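 active = melting temperature shift of at least 10% of the positive control shift, at one fixed dose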
Rpn11 block = inhibitors of human proteasome Rpn11; O00487; human 26S proteasome, Ub4-pepOG fluorescence polarization; 20S core pre-blocked with epoxomicin; inhibition, % at 20 µM; hit rate 0.59% among 360,000;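 active = inhibition at 20 µM, scaled to each plate's controls, above about 33%, limit read from the data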
dFosB act-2 = enhances mouse delta FosB homodimer binding to DNA. shares compounds with dFosB act-1. purified delta FosB, TAMRA-CDK5 oligo fluorescence polarization; normalised: neutral wells 0, positive control 100. activation, % at 24.9 µM. 2,400 tested, under 10 active;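 active = highest replicate activation at or above 34% and every replicate reaching that threshold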;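 note: higher polarization means more probe DNA bound by delta FosB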
Each line names hits and unclear results; the compound was inactive in the other large screens (follow-up assays come after a bar, where shown).

CN(C)S(=O)(=O)c1cccc(NC(=O)COC(=O)c2cccn2C)c1	none
Cc1ccc2nc(-c3ccc(NC(=O)COC(=O)c4ccco4)cc3)sc2c1	none
CCN(CC)C(=O)N1CCc2ccccc21	none
C[N+](C)(C)CC(=O)N/N=C/c1c2ccccc2cc2ccccc12	dFosB act-1 31 | dFosB act-2 inactive
COc1ccc(Cn2c(CCC(=O)Nc3ccc(C)c(C)c3)nc3cccnc32)cc1	dFosB act-1 18 | dFosB act-2 inactive
Cc1ccc(-n2nc3c(=O)n(C(C)C(=O)NCc4ccccc4Cl)nc(C)c3c2C)cc1 (stereo unspecified)	dFosB act-1 28.1 | dFosB act-2 inactive
COc1ccc(S(=O)(=O)N(C)C[C@H]2Oc3c(NC(=O)Nc4ccc(C(F)(F)F)cc4)cccc3C(=O)N([C@H](C)CO)C[C@@H]2C)cc1	dFosB act-1 66, GRIN3A LBD mod 11 (no result: EBNA-1 inh, ZTA DNA inh, TPT1 inhibitor) | dFosB act-2 inactive
CNC(=S)NCCc1ccc(OC)c(OC)c1	none
O=C(NCCc1ccccc1)c1ccc(-n2cnnn2)cc1	none
COc1ccc(-c2nnc(SCC(=O)c3cc(C)n(Cc4cccs4)c3C)o2)cc1	dFosB act-1 43 | dFosB act-2 inactive
CC(=O)Nc1ccc(NC(=O)CCCc2c[nH]c3ccccc23)cc1	none
Cc1ccc([N+](=O)[O-])cc1-c1ccc(/C=C(\C#N)c2[nH]nc(N)c2C#N)o1	dFosB act-1 29, GRIN3A LBD mod 17 | dFosB act-2 inactive
COc1ccc(NS(=O)(=O)c2cccc(NC(=O)COc3ccccc3[N+](=O)[O-])c2)cc1	dFosB act-1 25 (no result: EBNA-1 inh, ZTA DNA inh, TPT1 inhibitor) | dFosB act-2 inactive
Cc1c(C)n(Cc2ccc(F)cc2)c2ccc(C(=O)NCCN3CCOCC3)cc12	none
CCc1nc(N2CCN(CC(=O)NCC3CCCO3)CC2)c(C#N)c2c1COC(C)(C)C2 (stereo unspecified)	none
CC(C)(O)C(=O)NNC(=S)Nc1cccc(C(F)(F)F)c1	none
CCOc1cc(Cl)c(S(=O)(=O)NCCCN2CCOCC2)cc1Cl	none
CC(C)c1nc2sc3c(=O)[nH]cnc3c2c2c1CCCC2	none
CCn1c(SCC(=O)O)nnc1-c1cccnc1	none
CC1CN(Cc2cc(=O)oc3cc(O)ccc23)CC(C)O1 (stereo unspecified)	none
O=C(Cn1nnc(-c2ccccc2)n1)NNC(=O)c1ccccc1	none
S=C1Nc2ccccc2Sc2ccc(Cl)cc21	dFosB act-1 34 | dFosB act-2 inactive
COc1ccccc1/C=C(\NC(=O)c1ccc(OC)c(OC)c1)C(=O)Nc1cc([N+](=O)[O-])ccc1C	dFosB act-1 28 | dFosB act-2 inactive
Cc1cc(C(=O)N/N=C/c2c(CO)cnc(C)c2O)c2ccccc2n1	none
O=C(Nc1c(-c2ccccc2)nc2ncccn12)c1cc2ccccc2oc1=O	dFosB act-1 38 | dFosB act-2 inactive
O=C(NCCc1c[nH]c2ccccc12)c1cc([N+](=O)[O-])cc([N+](=O)[O-])c1	none
O=C(O)c1ccccc1C(=O)NC1Cc2ccccc2C1	none
O=C(COC(=O)CNC(=O)c1sc2ccccc2c1Cl)Nc1c(Cl)cc(Cl)cc1Cl	dFosB act-1 40 | dFosB act-2 inactive
COc1ccc(-c2c(C#N)c(N)nc(Sc3ccc(Cl)cc3)c2C#N)cc1	dFosB act-1 121 | dFosB act-2 inactive
Cc1ccc(S(=O)(=O)N/N=C/c2c(C)nn(-c3ccccc3)c2C)cc1	none
CCOc1ccc(-c2cc(NC(=O)Cn3ncc4c3-c3ccccc3OC4)on2)cc1OCC	dFosB act-1 39 | dFosB act-2 inactive
COc1cccc(-c2c(C(=O)N/N=C/c3sccc3C)nnn2-c2nonc2N)c1	none
CCOc1ccc(NC(=O)CCC(=O)NNC(=O)Nc2cccc(Cl)c2)cc1	dFosB act-1 34 | dFosB act-2 inactive
O=C1CC(C(=O)Nc2ccc(F)cc2)S/C(=N\N=C\c2ccco2)N1 (stereo unspecified)	dFosB act-1 33 | dFosB act-2 inactive
O=C(CCCCn1c(=O)c2ccccc2n(CC(=O)Nc2ccc(F)cc2)c1=O)NCc1ccco1	none

Screening data (PubChem)
